This is an account of results in PubChem BioAssay (EPA / NIEHS).

Active and inactive are the calls of the source. How the source made its calls: active means hit-call score of the fitted dose curve at least 0.9, where 1 is the maximum; inactive means score below 0.9.

Read-out in the assay: 3-Hydroxy-3-Methylglutaryl-CoA Synthase 2 (HMGCS2), HMGCS2 (gene 3158)
Description: LTEA_HepaRG_HMGCS2: Life Technologies and Expression Analysis (LTEA) Assay for 3-Hydroxy-3-Methylglutaryl-CoA Synthase 2 (HMGCS2) using HepaRG (AID 2283504). The conditions noted are these: mRNA level, 48 h; actives raise or lower the signal. How it is done: LTEA_HepaRG is a cell based, multiplexed-readout assay that uses HepaRG, a human liver cell line, with measurements taken at 48 hours after chemical dosing on a 96-well plate.LTEA_HepaRG_HMGCS2 is one of 102 assay component(s) measured in the LTEA HepaRG cell culture assay. It is a marker of Steatosis.Data from the assay component LTEA_HepaRG_HMGCS2 was analyzed into 1 endpoint. This assay endpoint, LTEA_HepaRG_HMGCS2, was analyzed with bidirectional fitting relative to DMSO as the negative control and baseline of activity. Using a type of inducible reporter, measures of mRNA induction for gain or loss-of-signal activity can be used to understand regulation of transcription factor activity. To generalize the intended target to other relatable targets, this assay endpoint is annotated to the lyase intended target family, where the subfamily is HMG-CoA synthase.
A total of 1060 chemcials from the ToxCast library were tested in eight-point concentration-response experiments. Cell culture and cytotoxicity assays were conducted at Thermo Fisher Scientific's Custom Services facility (Madison, WI). A single lot of human HepaRG cells (Thermo Fisher Scientific, Frederick, MD) was used for the cell culture experiments. 96-well format collagen type I coated plates of human HepaRG cells were prepared using established methods. Briefly, cryopreserved HepaRG cells were thawed, plated at a density of approximately 100,000 cells/well in HepaRG Thaw, Plate, and General Purpose media (HPRG770, Thermo Fisher Scientific), and incubated for 48 hours. 0.5% DMSO was selected as vehicle control to balance the requisite need of DMSO in HepaRG cultures to maintain differentiation (for example, baseline metabolism, proportions of hepatocytes vs. cholangiocytes), while enabling further hepatic receptor pathway activation (for example, PXR and CAR) in response to chemical exposure. 48 hours after plating, the culture medium was replaced with HepaRG Serum-Free Incudtion Media. Cells were exposed to each test chemical in duplicate and maintained in CO2 incubators for another 48 hours. Chemical plates were thawed to room temperature and 200x concentrations of treatment groups were prepared. 8-point conentration-reponse curves were made with the highest exposure at 100 uM, followed by half-log dilutions, all in 0.5% DMSO. Each test plate contained variouse controls, induction positive controls (1mM phenobarbital), cytotoxicity positive controls ([…] aflatoxin B1), vehicle controls (0.5% DMSO), and total lysis controls (0.5% DMSO). Cell morphology images were taken using an Essen IncuCyte FLR automated microscope, with six 96-well plates imaged in about 24 minutes. Images were captured and exported and JPEG files. Spent culture media was transfered to black-well plates for the LDH assay, and remaining media was sorted at -80 C for later use. Cells were treated with RLT buffer and frozen until shipped for gene expression analysis. Total RNA was isolated from the cell suspension in 75 uL of Buffer RLT (Qiagen, Germantown, MD 20874) by Quintiles/Expression Analysis (Durham, NC) using a custom isolation procedure. Total RNA from each plate well was transferred to a preamplification plate. Fluidigm's 96.96 Dynamic ArrayTM (Fluidigm, Amsterdam, the Netherlands) technology was used for gene expression analyses by quantitative reverse transcription polymerase chain reaction (qRT-PCR, performed by Quintiles/Expression Analysis, Durham, NC)89. Standard TaqManTM Assays (Applied Biosystems/ThermoFisher Scientific, Foster City, CA) were used to assess the expression of 93 genes selected based on their selectivity and sensitivity to important hepatic receptors known to be modulated by environmental chemicals; importance in human hepatocyte functionality; and hepatotoxicity. […]
For `CC(=O)Nc1ccc(O)cc1`, the compound was classed as inactive. Same read-out and setting: for `CCC(C)c1ccccc1O` (stereo unspecified) the value was “inactive”. On to `CN(C)CCOC(c1ccccc1)c1ccccc1`, for which the result was inactive. Same read-out and setting: for `CN(Cc1cnc2nc(N)nc(N)c2n1)c1ccc(C(=O)N[C@@H](CCC(=O)O)C(=O)O)cc1` the value was “inactive”. As to `CCCCCCCCCCCCCCC`, the compound was classed as inactive. For the compound `O=C(CCCN1CCC(O)(c2ccc(Cl)cc2)CC1)c1ccc(F)cc1`, the AC50 is 84.4 µM (active). Take `CCCCC=O`: the compound was classed as inactive. `CCCCC(CC)C(=O)O` (stereo unspecified): the compound was classed as inactive. Turning to `O=C1NS(=O)(=O)c2ccccc21`, the call was inactive. For `CS(=O)(=O)c1ccc([C@@H](CC2CCCC2)C(=O)Nc2cnccn2)cc1Cl`, the AC50 was 74.3 µM (active). As to `N=C(N)c1ccc(OCCCCCOc2ccc(C(=N)N)cc2)cc1`, the AC50 was 7.77 µM (active). As for `CCCCc1oc2ccccc2c1C(=O)c1cc(I)c(OCCN(CC)CC)c(I)c1`, the AC50 is 61.6 µM (active). `O=C(c1ccccc1)c1ccccc1`: the call was inactive.

Consider `OCC(CO)(CBr)CBr`, for which the compound was called inactive. On to `Cc1[nH]nc2c1N=C(c1ccccc1Cl)c1cc([N+](=O)[O-])ccc1N2`, for which the AC50 was 28.8 µM (active). Consider `CCCCCCCCCCCCOS(=O)(=O)O`, for which the AC50 is 86.6 µM (active).
